A short description of assay [1]: NCI Yeast Anticancer Drug Screen. Data for the rad50 strain (AID 155).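 Further: 0% = growth of vehicle-only cultures of the same strain.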 As to conditions: S. cerevisiae rad50 strain growth inhibition; at 50.0 µM; active compounds read high. The method, boiled down: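 Cells are treated with compound, grown, and their growth is then scored against vehicle-only cultures of the same repair-deficient yeast strain.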
The nature of assay [2]: NCI Yeast Anticancer Drug Screen. Data for the mec2-1 strain (AID 157). Particulars: S. cerevisiae mec2-1 strain, at 50.0 µM, active compounds read high. The method, boiled down:
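Each compound was tested on mec2-1 yeast, a strain altered in DNA damage repair or cell cycle control. Growth inhibition is reported relative to vehicle.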

Assay [3] can be described thus: NCI Yeast Anticancer Drug Screen. Data for the sgs1 mgt1 strain (AID 161).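 Further: 0% = growth of cultures given vehicle only.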 Particulars: S. cerevisiae sgs1 mgt1 strain, at 50.0 µM, active compounds read high. In outline:
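Inhibition of yeast growth, normalised to vehicle-treated controls, is reported for a strain bearing genetic alterations in DNA damage repair.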

A short description of assay [4]: NCI Yeast Anticancer Drug Screen. Data for the cln2 rad14 strain (AID 165).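 Further: 0% = growth equal to vehicle treated cultures.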 Particulars: S. cerevisiae cln2 rad14 strain, at 50.0 µM, active compounds read high. The method, boiled down:
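Test compounds were added to cln2 rad14 yeast cultures; inhibition of growth was then determined by comparison with vehicle treatment.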

The nature of assay [5]: NCI Yeast Anticancer Drug Screen. Data for the bub3 strain (AID 167). Particulars: S. cerevisiae bub3 mutant strain, at 50.0 µM, active compounds read high. In outline:
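Part of a panel of yeast mutants defective in DNA damage repair or cell cycle regulation. Each strain is grown with compound, and inhibition is calculated relative to solvent-treated cultures.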

The nature of assay [6]: NCI Yeast Anticancer Drug Screen. Data for the mlh1 rad18 strain (AID 175). As to conditions: S. cerevisiae mlh1 rad18 strain growth inhibition; at 50.0 µM; active compounds read high. In outline:
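Inhibition values reflect reduced growth of mutant yeast versus vehicle-treated controls following compound exposure; the mutations affect DNA damage repair.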

Structures are written as SMILES. About 79,000 compounds went through this panel and 15% of them were active in at least one assay; those are over-represented in the sample as a whole. A number with no mark means an inactive call. Active and inactive are the calls of the source. No stated cut-off is given here; in the data, active means growth inhibition above about 70%; inactive means the rest.

Consider 21 compounds from PubChem BioAssay (NCI).

Regarding `CC(=O)Nc1cc2c(cc1Br)-c1ccc(Br)cc1C2`, the growth inhibition was 32.4% in assay [1]; 8.4% in assay [2]; 11.8% in assay [3]; 15.6% in assay [4]; -2.45% in assay [5]; 14.4% in assay [6].

`CCCCCCCCCCCCCCCCNC(=O)C(C)O` (stereo unspecified): the growth inhibition is 23.9% in assay [1]; 3.2% in assay [2]; 17.2% in assay [3]; -13.9% in assay [4]; 7.7% in assay [5]; 30.4% in assay [6].

As for `NCCCCC(C(=O)NCC(=O)O)N(C(=O)OCc1ccccc1)C(=O)OCc1ccccc1` (stereo unspecified), the growth inhibition in assay [1] is -2%; in assay [2], -4.6%; in assay [3], -0.55%; in assay [4] it was -33.1%; in assay [5], -2.2%; in assay [6] it was -2.05%.

As for `O=c1oc2ccccc2cc1S(=O)(=O)c1ccc(Cl)cc1`, the growth inhibition is -0.9% in assay [1]; 0.85% in assay [2]; 3.7% in assay [3]; -58% in assay [4]; -9.75% in assay [5]; -20.4% in assay [6].

Regarding `CCOC(=O)/C(C#N)=C/c1cccc(Cl)c1`, the growth inhibition was 28.6% in assay [1]; 30% in assay [2]; 38.9% in assay [3]; 13.3% in assay [4]; 13.4% in assay [5]; 44% in assay [6].

Consider `O=C(N=Nc1c(O)[nH]c2ccccc12)C(=O)N=Nc1c(O)[nH]c2ccccc12`, for which the growth inhibition is -4.95% in assay [1]; 8.35% in assay [2]; 9.5% in assay [3]; -1.1% in assay [4]; 7.15% in assay [5]; 26.6% in assay [6].

Take `NNC(=O)CC(O)C(=O)NN` (stereo unspecified): the growth inhibition in assay [1] is -4.7%; in assay [2], -0.8%; in assay [3] it was -1.85%; in assay [4] it was 11.4%; in assay [5], -1.75%; in assay [6], 4.75%.

Turning to `CN(C)c1ccc(-c2c3ccc(Cl)cc3nc3ccc(Br)cc23)cc1`, the growth inhibition in assay [1] was -1.3%; in assay [2] it was -1.9%; in assay [3] it was -18.1%; in assay [4] it was -4.3%; in assay [5], -1%; in assay [6], -8.9%.

In the case of `CCCCCCCCCCOC(=O)c1ccccc1O`, the growth inhibition in assay [1] is -4.95%; in assay [2], -7.15%; in assay [3], 3.1%; in assay [4] it was -111%; in assay [5], 4.4%; in assay [6] it was -10.4%.

As for `O=C1C(c2ccccc2)=C(O)c2cccc3cccc1c23`, the growth inhibition was -24.4% in assay [1]; -33.5% in assay [2]; -13% in assay [3]; 13.4% in assay [4]; -3.65% in assay [5]; -57.6% in assay [6].

On to `Cc1cc(Cl)ccc1NC(=O)CCCC(=O)C1CCC/C1=N\NC(=O)CC#N` (stereo unspecified), for which the growth inhibition was -33.2% in assay [1]; 9.7% in assay [2]; -7.25% in assay [3]; 8.95% in assay [4]; 5.7% in assay [5]; -12.3% in assay [6].

For the compound `CC(=O)C(C(C)=O)[N+](=O)[O-].CC(=O)C(C(C)=O)[N+](=O)[O-].[Cu]`, the growth inhibition was 17.1% in assay [1]; -2.95% in assay [2]; -6.75% in assay [3]; -40.5% in assay [4]; 23.6% in assay [5]; 10.6% in assay [6].

On to `NC(=O)NC(=O)OCC(F)(F)C(F)(F)C(F)(F)C(F)(F)C(F)(F)C(F)(F)C(F)(F)F`, for which the growth inhibition in assay [1] was 45.8%; in assay [2], 9.9%; in assay [3], 31.4%; in assay [4], 15.6%; in assay [5] it was -0.45%; in assay [6] it was 6.85%.

In the case of `CCOC(=O)c1ccc(NC(C)=O)cc1`, the growth inhibition is 18% in assay [1]; 9.2% in assay [2]; 9.3% in assay [3]; -5.45% in assay [4]; -4.45% in assay [5]; 12.1% in assay [6].

Regarding `O=c1[nH]c(NCc2ccc(Cl)cc2)nc2nc[nH]c12`, the growth inhibition in assay [1] is 0.85%; in assay [2], -3.85%; in assay [3] it was -19.5%; in assay [4], 12.2%; in assay [5], -8.55%; in assay [6], -46.4%.

Turning to `CC1CC(=O)CCC2(C)C(OC(C)(C)C)CCC12` (stereo unspecified), the growth inhibition was 14.7% in assay [1]; -1.75% in assay [2]; -5.75% in assay [3]; 9.15% in assay [4]; 33.2% in assay [5]; 21.1% in assay [6].

Consider `COc1cc(C)c([N+](=O)[O-])cc1[N+](=O)[O-]`, for which the growth inhibition in assay [1] is 4.15%; in assay [2], 8.2%; in assay [3] it was 9.65%; in assay [4], -2.35%; in assay [5], -10.1%; in assay [6], 1%.

For the compound `CCOC(=O)C(=O)Nc1ccccc1C(C)C`, the growth inhibition in assay [1] was 12.4%; in assay [2], 6.05%; in assay [3] it was 0.2%; in assay [4], -7.15%; in assay [5] it was -9%; in assay [6], 6.35%.

`Cc1ccnc(NC(=O)Nc2ccc(C)cc2[N+](=O)[O-])c1`: the growth inhibition in assay [1] was 18.4%; in assay [2] it was 26.7%; in assay [3], 20.4%; in assay [4], 8.35%; in assay [5] it was 18.1%; in assay [6], 24%.

Consider `CSc1ccc(NC(=O)Nc2ccc(Cl)cc2C(=O)c2ccccc2)cc1`, for which the growth inhibition in assay [1] is 96.5% (active); in assay [2], 97.8% (active); in assay [3], 93.7% (active); in assay [4], 98% (active); in assay [5], 88.5% (active); in assay [6], 97.8% (active).

For the compound `CC(=O)NC(NCCN)(c1ccccc1)c1ccccc1`, the growth inhibition was -9.7% in assay [1]; -26.4% in assay [2]; -8.1% in assay [3]; 11.6% in assay [4]; 9.6% in assay [5]; -8.45% in assay [6].
